PubChem BioAssay AID624256 (NMMLSC, 2012)
About 3,700 (1%) of roughly 360,000 compounds were called active. About 2% were inconclusive and are not listed.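 Rule for the calls: active = normalized GFP-positive differentiation at or above the plate's own cutoff, the solvent-only control mean plus 3 SD; inconclusive = no clear call, values can overlap the other calls; inactive = the rest.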 The list comes from a sample in which actives are over-represented; it also holds similar structures and randomly drawn compounds. Where a SMILES comes first, the peptide text is derived from it. The star is where a group is joined. OPac = O=C(CO*)c1ccccc1; Bz = O=C(c1ccccc1)*

Assay: HoxA9-arrested leukemia cell differentiation promoters – flow cytometry, MLPCN library, primary screen (AID 624256);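 for GFP+ MAC1+ double positive: cells exposed to compound for four days before flow analysis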;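 for normalized GFP-positive differentiation: cells exposed to compound for four days before flow analysis; 0% = DMSO wells and 100% = fulvestrant positive control at 5 µM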
Conditions: ER-HoxA9 myeloid progenitors, lysozyme-GFP differentiation, at 10 µM; GFP+ MAC1+ double positive: measured here: differentiation confirmed by MAC1 staining, stronger effect = higher value; normalized GFP-positive differentiation: stronger effect = higher value

Structure (SMILES)	GFP+ MAC1+ double positive [%]	outcome	normalized GFP-positive differentiation
O=C(NCC1CCCCC1)NCC1CCCCC1	5.3	–	9.67% (active)
CC1CCCC(NC(=O)CN2CCN(Cc3ccc(Cl)cc3)C2=O)C1C (stereo not drawn)	11.3	–	111% (active)
O=c1c(-c2ccc(Cl)cc2)[n+]([O-])c2ccccc2n1OCc1nc2ccccc2[nH]1	0.7	inactive	–
O=C(CN1C(=O)CSC1=O)N1CCCC(Nc2ccc(F)cc2)C1 (stereo not drawn)	0.7	inactive	–
CC(=O)N1Cc2cc(C(=O)NCc3cccc(F)c3)nc(-c3cccc(C4=CCCC4)c3)c2[C@H]1CCO	0.3	inactive	–
Cc1nn(-c2cc(Cl)ccc2N)c(=O)c2ccccc12	7.4	–	51.3% (active)
CN1C[C@@H](CO)O[C@@H](n2cnc3c(N4CCN(CCO)CC4)ncnc32)C1	1.5	inactive	–
COc1ccc(-c2[nH][nH]c(=O)c2NC(=O)c2ccc([N+](=O)[O-])cc2)cc1	0.8	inactive	–
CCN1C[C@@H]2[C@@H]3C(=O)N(Cc4ccccc4)C(=O)[C@@H]3[C@](C)(C1=O)N2C(=O)c1ccc(C(C)(C)C)cc1	1.2	inactive	–
Cc1cccc(C)c1NC(=O)COC(=O)c1ccccc1O	0.5	inactive	–
CC(C)(C)CC(=O)Nc1nc(C(N)Cc2ccc(C(F)(F)F)cc2)cs1 (stereo not drawn)	0.2	inactive	–
CCOc1ccc(C2C(C#N)=C(N)N(N(C)C)C3=C2C(=O)CCC3)cc1 (stereo not drawn)	0.6	inactive	–
O=C(NC1CCCCC1)C(c1cc2ccccc2o1)n1c(=O)c(-c2ccco2)nc2ccccc21 (stereo not drawn)	5.6	inactive	–
O=C(CNC(=O)c1ccccc1)NCC(=O)OCC(=O)c1ccccc1 (Bz-Gly-Gly-OPac)	0.2	inactive	–
Cc1ccccc1-c1nc(NC(C)C)nc2cc(-c3ccccc3)sc12	0.6	inactive	–
CCC(=O)N1Cc2cc(C(=O)NCc3cccc(F)c3)nc(-c3cccc(C4=CCCC4)c3)c2[C@H]1CCO	0.5	inactive	–
Cc1ccc(CSCC2Nc3ccc(C(=O)N4CCN(c5ccc(F)cc5)CC4)cc3NC2=O)cc1 (stereo not drawn)	1.7	inactive	–
CC(C)Nc1nc(NCCOc2ccccc2Cl)c2sccc2n1	1	inactive	–
Cc1ccc(S(=O)(=O)NCCNC(C)c2ccc(Br)cc2)cc1 (stereo not drawn)	1	inactive	–
COc1cccc(/C=C2\SC(=S)N(CCCC(=O)N3CCOCC3)C2=O)c1	2.7	–	19% (active)
CC1Cc2ccccc2N1S(=O)(=O)c1cccc(C(=O)OCC(=O)N2CCOCC2)c1 (stereo not drawn)	1	inactive	–

Structure (SMILES)	GFP+ MAC1+ double positive [%]	outcome	normalized GFP-positive differentiation
CCOc1nc(-c2ccc(OC)cc2)ccc1-c1noc(-c2cc(OC)c(OC)c(OC)c2)n1	26.5	–	69% (active)
COc1ccc(C(C(=O)NCc2ccccc2)n2c(=O)c(-c3ccccc3)nc3ccccc32)cc1 (stereo not drawn)	5.2	inactive	–
O=C(O)c1ccc(N/N=C/c2cn(-c3ccccc3)nc2-c2cccs2)cc1	0.5	–	10.8% (active)
CCc1nc2ccc(C(=O)NCc3ccc(OC)cc3)cn2c1N(CC)Cc1cccc(Br)c1	1.1	inactive	–
Cc1ccccc1OCC(=O)NCC(=O)OCC(=O)c1ccc2ccccc2c1	3.6	–	24.5% (active)
CC(C)CNC(=O)COC(=O)/C=C/c1ccco1	0.7	inactive	–
O=C1C=CN2CCCC2CC1 (stereo not drawn)	1.2	–	7.96% (active)
CCCc1c(-c2ccccc2F)ncn1Cc1ccccc1OC	1.4	inactive	–
COc1ccccc1N1CCN(C(=O)c2cc3c(-c4ccc(Cl)cc4)nn(C)c3s2)CC1	3.7	inactive	–
Nc1nc(NCC2CCCO2)nc(Nc2ccccc2F)c1[N+](=O)[O-] (stereo not drawn)	0.2	inactive	–
CC(=O)C[C@@H]1OC[C@H](C)N1S(=O)(=O)c1ccc(C)cc1	3	inactive	–
Cn1nc(C(F)(F)F)c2cc(C(=O)N3CCOCC3)sc21	0.1	inactive	–
Cc1nc2c(OCc3ccc(Cl)cc3Cl)cccn2c1N(C)CC1CC1	0.6	inactive	–
CCCNC(=O)C[C@@H]1CC[C@@H]2[C@H](COC[C@H](O)CN2C(=O)c2cc(Cl)cc(Cl)c2)O1	0.9	inactive	–
Fc1cccc(Cc2c(-c3cccc(Cl)c3)nc3ccc(Br)cn23)c1	0.4	inactive	–
CCOC(=O)[C@H]1Nc2ccc(Cl)cc2[C@@H]2[C@H]1C1CC(c3ccccc31)N2C(=O)OCc1ccccc1 (stereo partly drawn)	1	inactive	–
O=C(NCC(O)c1nc2ccccc2[nH]1)c1ccc(Br)cc1 (stereo not drawn)	0.9	inactive	–
C[C@@H]1CN([C@@H](C)CO)C(=O)c2cc(NC(=O)C3CC3)ccc2O[C@H]1CN(C)C	1.9	inactive	–
CCOC(=O)[C@]12CCCC=C1N(CCC1=CCCCC1)C(=O)[C@H](CC(=O)N1CCSCC1)C2	4.4	inactive	–
COc1cccc(NC(=S)C(C#N)=C2N(C)c3ccccc3N2C)c1	0.3	inactive	–
CN(C)c1ccc(/C=C2\NC(=S)N(Cc3ccccc3)C2=O)cc1	23.7	–	207% (active)

Structure (SMILES)	GFP+ MAC1+ double positive [%]	outcome	normalized GFP-positive differentiation
CCCCCc1c(-c2cccc(Br)c2)ncn1CCc1ccccc1OC	1	inactive	–
CC(NC(=O)c1cccc(S(=O)(=O)N2CCc3ccccc3C2)c1)c1ccco1 (stereo not drawn)	0.3	inactive	–
O=C(CN(c1ccccc1)S(=O)(=O)c1ccc(Cl)cc1)Nc1ccccc1C(=O)N1CCCC1	17.3	–	34.3% (active)
COc1ccc(Cn2c(=S)[nH]c3cc(C(=O)N4CCCCC4)ccc3c2=O)cc1	0.2	inactive	–
CC(C)c1ccc(-c2noc(C3CCCN(S(C)(=O)=O)C3)n2)cc1 (stereo not drawn)	2.8	inactive	–
CCc1noc(C)c1C(=O)OCC(=O)c1ccc(NC(=O)CC(C)C)cc1	1.1	inactive	–
O=C1NC[C@H](Cc2ccc(O)cc2)N(C[C@H]2CCCN2C[C@H](Cc2ccccc2)N2C[C@H](Cc3ccccc3)N(CCc3ccccc3)C(=O)C2=O)C1=O	1	inactive	–
CC(C)OC(=O)CC(=O)CC(O)c1cccc([N+](=O)[O-])c1 (stereo not drawn)	3.1	inactive	–
O=C(NCc1ccc(F)cc1)c1cc(C2CCCCN2C(=O)c2ccccn2)on1 (stereo not drawn)	2.6	inactive	–
CC1CN(Cc2ccccc2)C(=S)NC1=O (stereo not drawn)	0.4	inactive	–
O=C1NC(O)CCN1C1CC(O)C(CO)O1 (stereo not drawn)	1.3	inactive	–
CCCCC[C@@H]1C=C(C(=O)OCC)[C@H](c2ccccc2)N1S(=O)(=O)c1ccc(C)cc1	0.5	inactive	–
COc1ccc(S(=O)(=O)N[C@@H]2C=C[C@@H](CC(=O)N3CCc4ccccc4C3)O[C@@H]2CO)cc1	1.9	inactive	–
O=C(Nc1cccc2cccnc12)c1ccc2sc([C@H]3C[C@H](O)[C@@H](CO)O3)nc2c1	0.8	inactive	–
Cc1cccc(N2CCN(C(=O)c3cccc(S(=O)(=O)N4CCc5ccccc5C4)c3)CC2C)c1 (stereo not drawn)	7.3	–	31.5% (active)
CCc1nc2c(OCC(N)=O)cccn2c1N(C)C(=O)c1ccc(OC)cc1	1.1	inactive	–
Cc1cccc(C)c1-n1nnnc1C(CCc1ccccc1)N1CCN(C/C=C/c2ccccc2)CC1 (stereo not drawn)	1.8	inactive	–
CC(C)C[C@@H]1Cc2[nH][nH]c(=O)c2[C@H](CCc2ccccc2)O1	0.9	inactive	–
Cc1ccc(NC(=O)CCC(=O)c2ccc(Br)cc2)cc1	0.4	inactive	–
Cc1ccc(Nc2nnc(SC(C)C(=O)NC3CC3)s2)cc1 (stereo not drawn)	0.7	inactive	–
COc1ccccc1N1CCN(S(=O)(=O)CCNC(=O)c2ccc(OC(C)C)cc2)CC1	1	–	44.1% (active)

Structure (SMILES)	GFP+ MAC1+ double positive [%]	outcome	normalized GFP-positive differentiation
CC(=O)Nc1cncc(-c2ccccc2CO)n1	0.4	inactive	–
O=S1(=O)CC(N2CCN(CCO)CC2)CN1C1CCCC1 (stereo not drawn)	1	inactive	–
CSCCC(NS(=O)(=O)c1ccccc1F)C(=O)N1CC=C(c2ccccc2)CC1 (stereo not drawn)	1.3	–	63.9% (active)
COC(=O)C[C@H]1C=C[C@@H](NS(=O)(=O)c2ccc(C)cc2)[C@@H](CO)O1	2.1	inactive	–
COC(=O)COc1ccc2c(c1C)O/C(=C\c1ccco1)C2=O	0.6	inactive	–
CNC(=S)N/N=C/c1ccc(OCc2ccccc2)c(Br)c1	0.2	inactive	–
O=C(c1cc(-c2ccco2)nc2ccccc12)N(Cc1nnc(-c2ccc(Cl)cc2)o1)C1CC1	1.9	–	11.9% (active)
OC(c1ccccc1)(c1ccccc1)C1CCN(CCCOc2ccccc2)CC1	0.9	inactive	–
CCS(=O)(=O)c1ccc(-c2cccc(NC(=O)c3ccc(Br)o3)c2)nn1	1.2	–	11.8% (active)
COc1ccc(CC(N)c2csc(NC(=O)Cc3ccccc3)n2)cc1 (stereo not drawn)	0.8	inactive	–
CSc1ncccc1C(=O)NCc1ccccc1Cl	0.9	inactive	–
CCOC(=O)c1ccc(-c2ccc3ncnc(N(C)Cc4sccc4C)c3c2)o1	2	inactive	–
CC(C)(C)N1C(=O)c2c(C(=O)OCc3ccccc3)[nH]c(-c3ccccc3)c2C1=O	1.4	inactive	–
Cc1ccccc1Nc1c([N+](=O)[O-])ccc2nonc12	0.6	inactive	–
CCOC(=O)N1CCN(C(=O)C[C@@H]2C[C@@]3(C(=O)OC)CCCCC=C3N(CCC3=CCCCC3)C2=O)CC1	1.2	inactive	–
CCCCn1nnnc1C(c1cc2ccccc2o1)N(C)Cc1ccc(Cl)c(Cl)c1 (stereo not drawn)	0.9	inactive	–
COc1ccc(OC)c(CN2C(=O)CCC2(C)c2nnnn2Cc2ccccc2)c1 (stereo not drawn)	0.7	inactive	–
O=C1NC[C@H](CCCCN2CCN(CCc3ccccc3)C(=O)C2=O)N(CC2CCCCC2)C1=O	0.5	inactive	–
NCCCNC(=S)NCCCN(Cc1ccc(Cl)cc1)c1ccc(Br)cn1	0.9	inactive	–
O=C1C(Sc2cccc(F)c2)=C[C@@]2(O)CC[C@@H](O)[C@]1(Sc1cccc(F)c1)[C@H]2O	2	inactive	–
O=C(NNC(=S)NCc1ccco1)C(c1ccccc1)c1ccccc1	5.5	–	175% (active)
